# PubChem BioAssay
# The source made the active and inactive calls.
# What was measured:
# [1] = optical density shifts of acrAB sulA E. coli – strain DRC41, OD650, 48 h, E. coli filamentation inducer project, primary screen (AID 1152); conditions: higher = more signal, called active from +8 up or from −8 down;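 further: E. coli MC1000 strain DRC41 lacking acrAB efflux pump and sulA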
# [2] = probe aLefty1 binding on compound microarray – biochemical, small-molecule microarray, 635/667 nm fluorescence, primary screen (AID 1153); conditions: higher = more signal;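 further: score merges spot fluorescence with signal-to-noise ratio from the scanned slide images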
# [3] = plasmodial surface anion channel blockers, osmotic lysis – cell-based, P. falciparum Indochina, OD700, 1 h, primary screen (AID 1154); conditions: P. falciparum Indochina infected RBC osmotic lysis, higher = more signal, called active from +8 up or from −8 down
# [4] = plasmodial surface anion channel blockers, osmotic lysis – cell-based, P. falciparum Indochina, OD700, 2 h, primary screen (AID 1155);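 further: lysis reports solute entry through the parasite surface anion channel PSAC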; conditions: P. falciparum Indochina infected erythrocytes, higher = more signal, called active from +8 up or from −8 down
# [5] = changes in parasitized red cell lysis, either direction – P. falciparum Indochina, OD700, 3 h, PSAC antagonist project, primary screen (AID 1156); conditions: P. falciparum-infected erythrocytes, osmotic lysis, higher = more signal, called active from +8 up or from −8 down
# [6] = plasmodial surface anion channel blockers, osmotic lysis – cell-based, P. falciparum Indochina, OD700, 18 h, primary screen (AID 1157); conditions: P. falciparum Indochina infected erythrocytes, osmotic lysis OD700, 18 h; higher = more signal, called active from +8 up or from −8 down
# [7] = S6 kinase pathway phospho-S6 level changes – cell-based, A549, cytoblot, luminescence, serum-stimulated, primary screen (AID 1158); conditions: 5 h, higher = more signal;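 further: serum-stimulated A549 lung adenocarcinoma cells; signal is phosphorylated S6 detected by cytoblot immunostaining with HRP secondary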
# [8] = target: NADPH oxidase 2 (Homo sapiens) (UniProt P04839); test: compounds shifting NOX2 Amplex Red fluorescence – cell-based, HEK293-NOX2, PMA-stimulated, NOX inhibitor project, primary screen (AID 1159); conditions: 45 min, higher = more signal, called active from +8 up or from −8 down; further: test concentration not given here
# [9] = target: NADPH oxidase 4 (Homo sapiens) (UniProt Q9NPH5); test: compounds shifting NOX4 Amplex Red fluorescence – cell-based, HEK293-NOX4, tetracycline-induced, NOX inhibitor project, primary screen (AID 1160); conditions: HEK293-NOX4, Amplex Red H2O2 fluorescence, 45 min; higher = more signal, called active from +8 up or from −8 down
# [10] = target: NADPH oxidase 5 (Homo sapiens) (UniProt Q96PH1); test: compounds shifting NOX5 Amplex Red fluorescence – cell-based, HEK293-NOX5, NOX inhibitor project, primary screen (AID 1161); conditions: HEK293-NOX5, ionomycin, 45 min, higher = more signal
# [11] = compound effects on lung adenocarcinoma cell viability – A549, calcein-AM fluorescence, 48 h, basal, profiling panel (AID 1162); conditions: higher = more signal; further: test concentration not given here
# [12] = compound effects on differentiated 3T3-L1 adipocyte viability – cell-based, 3T3-L1 adipocytes, calcein-AM fluorescence, 48 h, basal, profiling panel (AID 1163); conditions: 3T3-L1 adipocytes viability, higher = more signal; further: test concentration not given here
# [13] = compound effects on hepatocellular carcinoma cell viability – HepG2, calcein-AM fluorescence, 48 h, basal, profiling panel (AID 1164); conditions: higher = more signal; further: test concentration not given here
# [14] = compound effects on multiple myeloma cell viability – MM1S, calcein-AM fluorescence, 48 h, basal, profiling panel (AID 1165); conditions: higher = more signal; further: test concentration not given here
# [15] = calcein-AM signal in unstimulated myeloma cells – cell-based, calcein-AM fluorescence, 48 h, PK04 Diversity Set, profiling panel (AID 1166); conditions: RPMI8226 myeloma viability, higher = more signal;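 further: cells grown under basal conditions without added stimulus; test concentration not given here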
# [16] = JC-1 mitochondrial signal, unstimulated HepG2 cells – cell-based, JC-1 fluorescence, 24 h, 100 nL compound, profiling panel (AID 1167); conditions: HepG2 mitochondrial potential, higher = more signal; further: test concentration not given here
# [17] = JC-1 mitochondrial signal, unstimulated adipocytes – cell-based, JC-1 fluorescence, 3T3-L1 adipocytes, 24 h, 100 nL compound, profiling panel (AID 1168); conditions: JC-1 mitochondrial fluorescence, higher = more signal, called active from +8 up or from −8 down; further: test concentration not given here
# [18] = JC-1 mitochondrial signal, unstimulated myeloma cells – cell-based, JC-1 fluorescence, RPMI8226, 24 h, 100 nL compound, profiling panel (AID 1169); conditions: JC-1 mitochondrial potential fluorescence, higher = more signal; further: test concentration not given here
# [19] = JC-1 mitochondrial signal, unstimulated MM1S myeloma – cell-based, JC-1 fluorescence, 24 h, 100 nL compound, profiling panel (AID 1170); conditions: MM1S mitochondrial potential, higher = more signal; further: test concentration not given here
# [20] = resazurin metabolic signal in A549 cells – cell-based, resazurin fluorescence, 24 h, PK04 Diversity Set, profiling panel (AID 1171); conditions: A549 viability, higher = more signal, called active from +8 up or from −8 down; further: test concentration not given here
# Sequence of NADPH oxidase 4 (Homo sapiens) (Q9NPH5 whole entry, looked up): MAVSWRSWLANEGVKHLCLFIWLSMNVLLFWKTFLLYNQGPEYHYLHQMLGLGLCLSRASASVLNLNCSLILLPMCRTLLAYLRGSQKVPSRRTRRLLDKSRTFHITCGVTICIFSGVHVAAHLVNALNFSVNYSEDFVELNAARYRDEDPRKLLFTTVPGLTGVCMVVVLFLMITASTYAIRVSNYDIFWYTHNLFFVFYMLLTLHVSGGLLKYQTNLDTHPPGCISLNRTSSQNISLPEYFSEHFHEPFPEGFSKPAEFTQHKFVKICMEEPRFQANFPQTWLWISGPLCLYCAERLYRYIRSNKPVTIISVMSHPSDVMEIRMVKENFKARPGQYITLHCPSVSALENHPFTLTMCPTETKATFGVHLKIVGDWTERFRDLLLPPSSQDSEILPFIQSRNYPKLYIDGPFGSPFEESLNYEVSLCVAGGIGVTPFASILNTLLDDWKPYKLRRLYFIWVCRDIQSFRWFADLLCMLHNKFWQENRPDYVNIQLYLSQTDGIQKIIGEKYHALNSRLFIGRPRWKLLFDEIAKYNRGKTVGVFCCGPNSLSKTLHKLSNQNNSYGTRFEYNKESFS
# Sequence of NADPH oxidase 5 (Homo sapiens) (Q96PH1 whole entry, looked up): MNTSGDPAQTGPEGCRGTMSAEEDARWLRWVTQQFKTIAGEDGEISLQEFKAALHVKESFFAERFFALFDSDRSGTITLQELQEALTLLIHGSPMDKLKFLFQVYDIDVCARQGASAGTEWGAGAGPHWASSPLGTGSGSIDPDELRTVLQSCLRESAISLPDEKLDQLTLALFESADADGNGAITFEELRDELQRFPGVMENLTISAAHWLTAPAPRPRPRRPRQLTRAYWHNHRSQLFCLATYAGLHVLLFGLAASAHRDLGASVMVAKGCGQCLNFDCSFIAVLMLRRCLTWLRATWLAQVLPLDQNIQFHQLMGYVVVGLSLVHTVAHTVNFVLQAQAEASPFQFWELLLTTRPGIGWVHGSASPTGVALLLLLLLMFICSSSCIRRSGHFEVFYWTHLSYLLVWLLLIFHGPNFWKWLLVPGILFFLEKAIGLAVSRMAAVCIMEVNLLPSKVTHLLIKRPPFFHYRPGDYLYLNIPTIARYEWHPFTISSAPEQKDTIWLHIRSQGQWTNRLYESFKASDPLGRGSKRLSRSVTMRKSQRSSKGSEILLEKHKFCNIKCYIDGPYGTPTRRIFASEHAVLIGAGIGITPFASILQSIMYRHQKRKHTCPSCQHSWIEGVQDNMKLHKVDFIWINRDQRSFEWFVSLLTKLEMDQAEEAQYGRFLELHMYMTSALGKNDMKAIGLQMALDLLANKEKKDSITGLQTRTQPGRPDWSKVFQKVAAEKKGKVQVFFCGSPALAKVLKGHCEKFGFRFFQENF
# Sequence of NADPH oxidase 2 (Homo sapiens) (P04839 whole entry, looked up): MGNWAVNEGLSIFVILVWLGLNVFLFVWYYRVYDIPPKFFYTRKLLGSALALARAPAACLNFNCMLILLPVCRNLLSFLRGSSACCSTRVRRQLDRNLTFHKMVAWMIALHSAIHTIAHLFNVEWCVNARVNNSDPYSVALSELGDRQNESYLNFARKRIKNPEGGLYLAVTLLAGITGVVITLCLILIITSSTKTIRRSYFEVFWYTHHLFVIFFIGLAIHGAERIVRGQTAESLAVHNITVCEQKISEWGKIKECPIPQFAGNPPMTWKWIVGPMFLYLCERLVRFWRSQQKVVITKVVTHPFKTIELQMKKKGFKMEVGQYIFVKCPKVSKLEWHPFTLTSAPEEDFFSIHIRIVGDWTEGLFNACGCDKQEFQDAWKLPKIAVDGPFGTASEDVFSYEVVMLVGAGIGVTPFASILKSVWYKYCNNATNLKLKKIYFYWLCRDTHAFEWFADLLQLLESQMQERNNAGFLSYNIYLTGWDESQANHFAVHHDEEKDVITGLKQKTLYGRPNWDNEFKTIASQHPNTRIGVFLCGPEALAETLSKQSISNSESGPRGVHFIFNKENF
Structure (SMILES),z-score [1],composite z-score [2],z-score [3],z-score [4],z-score [5],z-score [6],z-score [7],z-score [8],z-score [9],z-score [10],z-score [11],z-score [12],z-score [13],z-score [14],z-score [15],z-score [16],z-score [17],z-score [18],z-score [19],z-score [20]
CN1C(=O)C2C=CC(C(O)c3ccc(F)cc3)N(N3CCCCC3)C2C1=O (stereo not given),-1.37 (inactive),0.604,1.02 (inactive),1.14 (inactive),0.772 (inactive),1.2 (inactive),-1.08,0.0457 (inactive),-0.751 (inactive),-1.35,-1.1,-1.24,-0.572,-1.05,0.0924,-1.43,-0.487 (inactive),0.00989,-0.118,-0.707 (inactive)
COc1ccc([Si](C)(C)[C@@H]2[C@@H](CCO)O[C@]3(C(=O)N(Cc4ccc(N5C(=O)c6ccccc6Oc6ccccc65)cc4)c4ccccc43)[C@H]2C)cc1,-0.572 (inactive),0.0496,3.28 (inactive),1.99 (inactive),-1.14 (inactive),1.26 (inactive),0.0148,0.0702 (inactive),1.63 (inactive),2.29,-0.738,-0.703,-3.56,-2.31,-3.17,-0.42,0.462 (inactive),-1.06,-1.68,-1.47 (inactive)
C=C(CCCC)/C(=C/C[C@@H](OC(=O)c1ccncc1)c1ccccc1OCCO)c1cc(C(=O)OC)ccc1OC,0.504 (inactive),0.282,28 (active),17.5 (active),3.94 (inactive),2.07 (inactive),0.761,1.08 (inactive),-0.25 (inactive),-1.62,0.0198,0.725,0.949,-3.26,-3.93,2.84,-0.188 (inactive),-0.497,-1.14,0.17 (inactive)
OCc1ccc(-c2cc[n+](Cc3cccc(OC(F)(F)F)c3)cc2)cc1,0.0027 (inactive),0.423,0.51 (inactive),0.409 (inactive),-0.445 (inactive),-0.0616 (inactive),-0.104,-0.316 (inactive),-0.0783 (inactive),-3.79,-1.19,0.983,-0.52,0.47,-0.483,-0.628,0.296 (inactive),-0.672,-0.704,-0.395 (inactive)
C=CCC(OC(C)=O)[C@@H]1[C@@H](N(Cc2cccc3ccccc23)C(=O)Cc2ccc(F)cc2)c2cc(OCCCO)ccc2N1C(=O)Cc1ccc(OC)cc1 (stereo not given in full),1.44 (inactive),0.0789,0.922 (inactive),-0.262 (inactive),-0.0628 (inactive),-0.545 (inactive),1.36,-0.973 (inactive),0.113 (inactive),0.743,1.34,1.88,0.99,0.827,0.762,2.26,0.527 (inactive),0.183,-0.0319,0.641 (inactive)
CC(C)CN1C(=O)[C@@]2(Cc3ccccc31)c1ccccc1C(=O)N(Cc1ccccc1)[C@H]2c1ccc(CO)cc1,-0.731 (inactive),-0.702,0.0889 (inactive),-0.719 (inactive),0.27 (inactive),0.157 (inactive),0.148,0.439 (inactive),-0.348 (inactive),-0.498,-0.225,-0.0208,-0.134,-0.688,-0.152,-0.529,-0.224 (inactive),0.0482,1.07,-0.252 (inactive)
Cc1ccc(F)cc1S(=O)(=O)N[C@@H]1CCN(C(=O)c2ccc(OC(C)C)cc2)C1,0.295 (inactive),-0.0973,2.54 (inactive),1.02 (inactive),0.79 (inactive),0.427 (inactive),-0.102,-0.471 (inactive),-0.0285 (inactive),-0.257,0.0926,-1.39,-0.471,0.0842,-0.705,-0.14,-0.0993 (inactive),-0.276,-0.497,-0.216 (inactive)
C=CCC(OC(C)=O)[C@@H]1[C@@H](N(Cc2ccc(-c3cccc(C(F)(F)F)c3)o2)C(=O)c2cccc3ccccc23)c2cc(OCCCO)ccc2N1C(=O)c1ccc(-c2ccccc2)cc1 (stereo not given in full),-0.985 (inactive),-0.012,0.531 (inactive),0.431 (inactive),2.33 (inactive),0.485 (inactive),-0.326,-0.959 (inactive),-1.45 (inactive),-1.08,0.558,0.865,-0.382,-1.04,-1.23,2.41,-2.44 (inactive),0.00531,0.988,-0.93 (inactive)
COc1ccc(C(=O)Nc2ccc(CN3C(=O)[C@]4(O[C@H](CCn5cc([C@H](O)c6ccccc6)nn5)[C@@H]([Si](C)(C)c5ccc(OC)cc5)[C@@H]4C)c4ccccc43)cc2)cc1,-0.372 (inactive),0.193,3.29 (inactive),1.02 (inactive),0.741 (inactive),1.26 (inactive),0.319,0.753 (inactive),0.206 (inactive),2.27,-0.0731,-0.145,-4.03,-2.67,-3.84,1.48,0.374 (inactive),-1.12,-2.36,-1.64 (inactive)
COCCOC(=O)N1C(=O)[C@@]2(c3cc(C#CCNC(N)=O)ccc31)[C@H](c1ccc(OCCO)cc1)N1[C@H](c3ccccc3)[C@H](c3ccccc3)OC(=O)[C@H]1[C@@H]2C(=O)N1CCN(c2ncccn2)CC1,-0.283 (inactive),0.209,4.15 (inactive),1.81 (inactive),0.428 (inactive),1.05 (inactive),0.537,2.29 (inactive),0.937 (inactive),0.877,-0.142,0.169,-0.123,-0.216,0.191,-1.76,1 (inactive),0.118,-0.572,1.28 (inactive)
COc1ccccc1CN1C(=O)c2ccccc2[C@@H](C(=O)NCC(C)C)[C@@H]1c1ccc(CO)cc1,1.08 (inactive),-0.0061,1.12 (inactive),0.157 (inactive),1.23 (inactive),0.206 (inactive),-0.195,1.78 (inactive),-0.496 (inactive),1.67,0.467,0.796,0.306,0.869,-2.01,0.962,-1.09 (inactive),0.398,0.544,-0.624 (inactive)
CC(C)(C)OC(=O)CC[C@@]1(C(=O)N2CCCCC2)N=C(c2ccc(OCCCO)cc2)O[C@@H]1c1ccccc1CN=[N+]=[N-],0.502 (inactive),0.549,29.6 (active),25 (active),1.03 (inactive),4.6 (inactive),-0.243,-0.601 (inactive),1.13 (inactive),1.22,0.708,-0.125,1.25,-3.47,-0.624,2.12,-0.405 (inactive),-0.863,-0.995,0.642 (inactive)
CO[C@H]1O[C@H](CO)[C@@H](OC(=O)Nc2ccc(C(F)(F)F)cc2)[C@H](OC(=O)Nc2ccccc2)[C@H]1OC(=O)Nc1ccccc1,-1.41 (inactive),1.14,4.63 (inactive),1.22 (inactive),-2.03 (inactive),0.887 (inactive),0.121,-5.31 (inactive),-1.39 (inactive),-1.85,-3.56,1.96,-5.2,-3.39,-4.45,-1.93,0.575 (inactive),-1.27,-1.45,-6.31 (inactive)
COC(=O)C(CC#Cc1ccc2c(c1)[C@]1(C(=O)N2)[C@H](c2ccc(O)cc2)N2[C@H](c3ccccc3)[C@H](c3ccccc3)OC(=O)[C@H]2[C@@H]1C(N)=O)C(=O)OC,2.05 (inactive),-0.216,1.09 (inactive),1.58 (inactive),0.6 (inactive),1.3 (inactive),1.39,0.222 (inactive),0.356 (inactive),-0.453,1.43,-0.0866,0.188,0.244,0.728,1.44,0.673 (inactive),-0.846,-0.0448,1.42 (inactive)
COc1ccc([Si](C)(C)[C@@H]2[C@@H](CCO)O[C@]3(C(=O)N(Cc4ccccc4)c4ccc(N5C(=O)COc6ccccc65)cc43)[C@H]2C)cc1,2.1 (inactive),-0.435,3.28 (inactive),2.11 (inactive),0.364 (inactive),1.78 (inactive),0.631,0.883 (inactive),1.33 (inactive),1.42,-1.4,0.155,-1.08,-2.24,-0.0589,0.102,0.222 (inactive),-0.741,-0.857,-0.177 (inactive)
CCCCC(CC)C(O)C1C=CC2C(=O)NC(=O)C2N1Nc1ccccn1 (stereo not given),-0.757 (inactive),-0.0754,1.68 (inactive),0.648 (inactive),0.186 (inactive),0.408 (inactive),-0.606,0.201 (inactive),-3.35 (inactive),-2.14,0.373,-0.131,1.12,-0.11,0.581,0.0822,-0.506 (inactive),0.713,-0.792,-0.858 (inactive)
CC(C)C(CO)N1C(=O)[C@@H]2[C@H]3C(=O)OCC=C[C@H]3OC23C=CCN(CCN2CCOCC2)C(=O)[C@@H]13 (stereo not given in full),-0.706 (inactive),-0.263,0.897 (inactive),-0.136 (inactive),0.675 (inactive),0.0875 (inactive),-0.679,1.26 (inactive),0.258 (inactive),2.02,-0.334,-0.347,-0.434,-0.201,0.372,-0.982,-0.648 (inactive),0.237,0.105,-0.324 (inactive)
Cc1ccc(S[C@]2(C(=O)NCc3ccccc3)CC(=O)N(C3Cc4ccccc4C3)[C@@H]2c2ccc(CO)cc2I)cc1,3.36 (inactive),0.0049,3.94 (inactive),-0.533 (inactive),-0.406 (inactive),-0.63 (inactive),1.58,0.542 (inactive),-0.966 (inactive),1.42,1.38,-0.196,1.54,-2.33,-1.52,0.353,0.698 (inactive),-0.686,-0.972,-0.862 (inactive)
